Consider 5 compounds from PubChem BioAssay.

The source made the active and inactive calls.

The test system of test [1] is Human papillomavirus type 1a protein E7 (residues 44-93). The experiment in a line: small molecules binding HPV E7 44-93 – biochemical, small-molecule microarray, residues 44-93, 635 nm fluorescence, primary screen (AID 1108).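 Further: E7 fragment applied at 1 µg/mL in TBST for 1 h at 4 C; score combines spot fluorescence with its signal to noise ratio.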 The note with it: fluorescence 635 nm, higher = more signal.
The nature of test [2]: hepatitis C replication reporter changes, two-sided – Huh7 cells, luciferase reporter, HCV replication inhibitor project, primary screen (AID 1109).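 Further: huh7 hepatoma cells harbouring a luciferase neomycin HCV replicon reporter; luciferase luminescence as measure of HCV replicon replication; test concentration not given here.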 As to conditions: Huh7 HCV replicon luciferase reporter, 48 h; higher = more signal. (In general: Reporter assays use an easily measured gene product as a stand-in for the process of interest.)
In test [3] the target is Left-right determination factor 2 (Homo sapiens) (UniProt O00292). Description: small molecules binding LEFTY2 protein – biochemical, small-molecule microarray, 635 nm fluorescence scan, primary screen (AID 1110). The note with it: higher = more signal.
Left-right determination factor 2 (Homo sapiens), sequence (O00292 whole entry, looked up): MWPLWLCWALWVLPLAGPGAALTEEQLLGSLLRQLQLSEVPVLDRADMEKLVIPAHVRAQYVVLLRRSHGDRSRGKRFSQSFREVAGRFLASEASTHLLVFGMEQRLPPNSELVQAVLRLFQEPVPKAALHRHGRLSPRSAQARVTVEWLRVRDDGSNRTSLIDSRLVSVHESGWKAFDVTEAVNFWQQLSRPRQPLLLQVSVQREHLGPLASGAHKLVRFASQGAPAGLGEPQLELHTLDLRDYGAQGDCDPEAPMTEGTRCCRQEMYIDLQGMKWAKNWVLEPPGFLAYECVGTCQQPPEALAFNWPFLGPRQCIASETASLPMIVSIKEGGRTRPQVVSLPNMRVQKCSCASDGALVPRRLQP
The target of test [4] is Calmodulin-1 (Homo sapiens) (UniProt P0DP23). Description: small molecules binding calmodulin-1 with EGTA – biochemical, small-molecule microarray, Cy5-labelled CALM1, profiling panel (AID 1111).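 Further: labelled calmodulin applied in Tris saline Tween buffer holding calcium plus EGTA and DTT.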 The note with it: Cy5-CALM1 binding fluorescence, higher = more signal.
The target is the same in test [5]. The experiment in a line: small molecules binding Ca-loaded calmodulin-1 – biochemical, small-molecule microarray, Cy5-labelled CALM1, plus calcium, artefact control for SMM control-protein annotation, profiling panel (AID 1112).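 Further: score merges spot fluorescence with signal to noise from triplicate slides.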 As to conditions: Cy5-CALM1 binding fluorescence, higher = more signal.
Test [6] can be described thus: probe aWnt5a binding to arrayed compounds – biochemical, biotinylated probe, 635/667 nm fluorescence, primary screen (AID 1113).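 Further: score merges 667 nm fluorescence intensity with signal-to-noise per printed feature.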 The note with it: small-molecule microarray, higher = more signal.
The nature of test [7]: probe aShh binding to arrayed compounds – biochemical, biotinylated probe, 635/667 nm fluorescence, primary screen (AID 1114).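 Further: probe is biotin-labelled aShh protein from a stem cell growth factor screen; measures binding of labelled protein to compounds printed on the slide; score merges feature fluorescence at 667 nm with signal-to-noise.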 The note with it: small-molecule microarray, higher = more signal.
A short description of test [8]: probe aNog binding to arrayed compounds – biochemical, biotinylated probe, 635/667 nm fluorescence, primary screen (AID 1115).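 Further: probe is biotinylated aNog protein used at 0.15 µg/mL for 1 h at 4 C; z-score combines 667 nm fluorescence of each spot with its signal to noise.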 The note with it: small-molecule microarray, higher = more signal.
Test [9] addresses Torsin-1A-interacting protein 1 (Homo sapiens) (UniProt Q5JTV8). The experiment in a line: compound microarray binding of lysate hLAP1 – cell lysate, small-molecule microarray, COS7 lysate, 635/667 nm fluorescence, primary screen (AID 1116). As to conditions: 635 nm fluorescence, higher = more signal.
Test [10] concerns the target Alpha-bungarotoxin (Bungarus multicinctus) (UniProt P60615). The experiment in a line: compounds binding labelled alpha-BTX control protein – biochemical, small-molecule microarray, Alexa647 label, 635/667 nm fluorescence, artefact control for SMM control protein annotation, profiling panel (AID 1117). The note with it: alpha-BTX-A647 binding fluorescence, higher = more signal.

For test [11], the target named is Albumin (Bos taurus) (UniProt P02769). Description: compounds binding labelled BSA control protein – biochemical, small-molecule microarray, Alexa647 label, 635/667 nm fluorescence, artefact control for SMM control protein annotation, profiling panel (AID 1118).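 Further: score merges 667 nm emission intensity and signal-to-noise per printed compound spot.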 As to conditions: BSA-A647 binding, fluorescence 635 nm, higher = more signal.
Albumin (Bos taurus), sequence (P02769 whole entry, looked up): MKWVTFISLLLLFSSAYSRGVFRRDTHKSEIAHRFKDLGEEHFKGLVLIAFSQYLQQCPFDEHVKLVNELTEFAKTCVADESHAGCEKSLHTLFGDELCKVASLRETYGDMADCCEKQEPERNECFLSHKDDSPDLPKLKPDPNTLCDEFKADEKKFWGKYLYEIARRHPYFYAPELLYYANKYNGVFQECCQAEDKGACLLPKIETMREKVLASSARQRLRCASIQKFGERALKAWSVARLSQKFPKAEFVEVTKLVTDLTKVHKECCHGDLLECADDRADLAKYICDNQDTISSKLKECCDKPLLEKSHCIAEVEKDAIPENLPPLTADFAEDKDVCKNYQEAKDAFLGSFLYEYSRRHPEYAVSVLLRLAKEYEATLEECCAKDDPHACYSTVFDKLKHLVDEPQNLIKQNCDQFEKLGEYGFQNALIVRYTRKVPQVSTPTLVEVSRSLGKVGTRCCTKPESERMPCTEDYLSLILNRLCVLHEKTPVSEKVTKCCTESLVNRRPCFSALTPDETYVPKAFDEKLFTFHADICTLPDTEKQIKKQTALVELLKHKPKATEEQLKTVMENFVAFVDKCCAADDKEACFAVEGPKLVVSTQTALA
Test [12] is described as follows: probe aXIP binding to arrayed compounds – biochemical, NeuroSMM set, 635/667 nm fluorescence, primary screen (AID 1119).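 Further: probe is the protein aXip251-270 applied at 1 µg/mL to compound-printed slides; binding of probe to printed compounds measured as 667 nm fluorescence plus signal to noise.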 The note with it: small-molecule microarray, higher = more signal, called active from +8 up or from −8 down.
Test [13] in a line: probe aNOTCH3 binding on compound microarray – biochemical, small-molecule microarray, 635/667 nm fluorescence, primary screen (AID 1120).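 Further: probe is a biotin-tagged antibody raised against NOTCH3 rather than NOTCH3 protein; score merges spot fluorescence near 667 nm with spot signal to noise.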 As to conditions: higher = more signal.
Test [14] can be described thus: probe aNOTCH2 binding on compound microarray – biochemical, small-molecule microarray, 635/667 nm fluorescence, primary screen (AID 1121).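 Further: score merges feature fluorescence read at 667 nm with its signal to noise.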 The note with it: higher = more signal.
Test [15] addresses Carbonic anhydrase 2 (Homo sapiens) (UniProt P00918). The experiment in a line: compounds binding carbonic anhydrase 2 – biochemical, small-molecule microarray, Alexa647-labelled CAII, profiling panel (AID 1122). As to conditions: CAII-A647 binding fluorescence, higher = more signal.
Test [16] can be described thus: COS7 lysate on small-molecule microarray, probe aHis, 635 nm (AID 1123).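 Further: z-score combines 667nm fluorescence intensity with signal-to-noise per printed compound spot.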 As to conditions: COS7 cell lysate, fluorescence, higher = more signal.
Test [17] in a line: probe aLAP1 signal on lysate-treated microarray – cell lysate, small-molecule microarray, COS7 lysate, primary screen (AID 1124).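 Further: lysate comes from COS7 cells expressing LAP1 and is applied at 0.3 µg/mL; score merges spot fluorescence near 667 nm with signal-to-noise over triplicate slides.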 As to conditions: probe aLAP1, fluorescence, higher = more signal.
In test [18] the test system is Sam68 (KHDRBS1). Description: compounds binding KHDRBS1 protein – biochemical, small-molecule microarray, 635 nm fluorescence, primary screen (AID 1125).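 Further: score merges 667 nm channel intensity with signal to noise over triplicate slides.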 As to conditions: higher = more signal.
Test [19] has as its system Chordin-like protein 2 (CHRDL2). The experiment in a line: compounds binding chordin-like 2 – biochemical, small-molecule microarray, 635 nm fluorescence, primary screen (AID 1126).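 Further: printed compound slides probed with Chrdl2 protein at 4 µg/mL for 1 h at 4 C; score merges 667 nm emission intensity with signal to noise over three replicate slides.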 As to conditions: fluorescence 635 nm, higher = more signal.
The target in test [20] is Concanavalin-A (Canavalia ensiformis) (UniProt P02866). Description: compounds binding concanavalin A lectin – biochemical, small-molecule microarray, Alexa647 label, 635 nm, artefact control for SMM control protein annotation, primary screen (AID 1127).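 Further: z combines 667 nm emission intensity with signal-to-noise across three replicate slides.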 As to conditions: ConA-A647 binding fluorescence, higher = more signal.
Concanavalin-A (Canavalia ensiformis), sequence (P02866 whole entry, looked up): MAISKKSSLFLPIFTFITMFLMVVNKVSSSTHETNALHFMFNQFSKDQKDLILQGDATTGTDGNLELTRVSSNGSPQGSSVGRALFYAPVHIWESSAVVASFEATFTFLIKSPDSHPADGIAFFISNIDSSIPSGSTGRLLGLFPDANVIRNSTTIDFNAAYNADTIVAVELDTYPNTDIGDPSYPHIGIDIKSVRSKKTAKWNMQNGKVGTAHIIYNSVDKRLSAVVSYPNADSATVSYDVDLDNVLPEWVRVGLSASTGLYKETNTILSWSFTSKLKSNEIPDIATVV

Alpha-bungarotoxin (Bungarus multicinctus), sequence (P60615 whole entry, looked up): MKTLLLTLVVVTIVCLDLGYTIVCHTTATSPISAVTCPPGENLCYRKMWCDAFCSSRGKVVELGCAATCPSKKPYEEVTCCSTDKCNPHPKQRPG
Torsin-1A-interacting protein 1 (Homo sapiens), sequence (Q5JTV8 whole entry, looked up): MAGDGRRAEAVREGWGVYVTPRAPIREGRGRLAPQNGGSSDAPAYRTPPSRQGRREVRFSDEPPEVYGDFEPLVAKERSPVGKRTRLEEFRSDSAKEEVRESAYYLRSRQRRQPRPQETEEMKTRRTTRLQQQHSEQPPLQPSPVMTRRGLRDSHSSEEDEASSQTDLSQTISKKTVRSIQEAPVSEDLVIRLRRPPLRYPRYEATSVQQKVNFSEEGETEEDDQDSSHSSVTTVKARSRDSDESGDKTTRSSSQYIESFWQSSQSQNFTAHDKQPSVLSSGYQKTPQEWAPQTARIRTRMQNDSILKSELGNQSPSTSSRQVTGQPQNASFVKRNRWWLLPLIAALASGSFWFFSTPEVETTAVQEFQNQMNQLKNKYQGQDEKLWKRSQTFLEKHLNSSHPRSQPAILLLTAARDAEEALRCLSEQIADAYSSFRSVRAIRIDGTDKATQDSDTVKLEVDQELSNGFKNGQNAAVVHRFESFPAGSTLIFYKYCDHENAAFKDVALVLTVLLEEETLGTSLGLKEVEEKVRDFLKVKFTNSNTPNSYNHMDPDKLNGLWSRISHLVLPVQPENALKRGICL

With `COC(=O)[C@@]1(Cc2ccc(OC)cc2)[C@H]2c3cc(C(=O)N(C)C)n(Cc4nc5ccccc5[nH]4)c3C[C@H]2CN1C(=O)c1ccccc1`, the composite z-score is 1.48 in test [1]; -0.314 in [3]; 2.08 in test [4]; 1.06 in test [5]; 0.343 in test [6]; 0.361 in [7]. For the same compound, the composite z-score in test [8] is 1.81; in test [9] it was 0.564; in [10], 1.26; in test [11], 0.997; in [13], 0.515; in [14] it was -0.112. In addition, the composite z-score in test [15] was 0.781; in test [16] it was 2.27; in test [17], -0.0637; in test [18] it was 1.32; in [19] it was -0.54; in test [20] it was 1.19. Further, in test [2], the z-score was -1.81. For the same compound, the composite Z-score in test [12] is -0.119 (inactive).
Regarding `C=C[C@@H](C)[C@H](OC(=O)Nc1ccc(SC)cc1)c1ccc(OCCO)cc1`, the composite z-score was -0.868 in [1]; -1.03 in test [3]; -0.163 in test [4]; 0.649 in test [5]; 0.0423 in test [6]; -0.206 in test [7]. Also, the composite z-score is 1.41 in test [8]; -0.111 in test [9]; 0.0265 in test [10]; -0.145 in [11]; 0.132 in test [13]; -0.259 in [14]. The composite z-score in test [15] is 0.449; in [16], 0.476; in test [17], -0.0181; in test [18] it was -0.867; in test [19], -0.61; in [20], -0.345. In [2], this compound displayed a z-score of 2.09. Further, in test [12], the composite Z-score is -0.109 (inactive).
`COCCCNC(=O)[C@@]1(Sc2ccc(C)cc2)CC(=O)N(Cc2cc(C(F)(F)F)cc(C(F)(F)F)c2)[C@@H]1c1ccc(CO)cc1`: the composite z-score in [1] was 1.07; in [3] it was -0.223; in test [4], 0.0267; in test [5], -0.683; in test [6], -0.096; in [7], 0.0136. Moreover, the composite z-score in test [8] is -0.0069; in test [9], 0.156; in [10] it was 2.13; in test [11], 0.734; in test [13], 0.0562; in test [14] it was -0.0136. Moreover, the composite z-score amounted to 0.703 in [15]; 2.41 in test [16]; 1.1 in [17]; 1.21 in [18]; 0.749 in test [19]; 0.715 in test [20]. This compound also displayed a z-score in test [2] of -0.168. Moreover, in [12], the composite Z-score is 1.14 (inactive).
As to `COc1ccc(C#Cc2ccc3c(c2)[C@]2(C(=O)N3)[C@H](C(=O)N3CCc4cc(OC)c(OC)cc4C3)[C@H]3C(=O)O[C@H](c4ccccc4)[C@H](c4ccccc4)N3[C@@H]2c2ccc(O)cc2)cc1`, the composite z-score was 1.38 in test [1]; 0.388 in test [3]; 1.22 in test [4]; 0.06 in [5]; -0.122 in [6]; -0.0243 in test [7]. The composite z-score came out at 0.272 in test [8]; 0.0204 in test [9]; 1.04 in [10]; 0.845 in [11]; 0.0562 in test [13]; 0.0397 in test [14]. The composite z-score was 0.432 in test [15]; 1.46 in test [16]; -0.0296 in test [17]; 1.3 in [18]; 0.137 in test [19]; 1.13 in test [20]. The same compound had a z-score in [2] of -1.21. Also, in test [12], the composite Z-score was 1.1 (inactive).
For the compound `COCCOC(=O)N1C(=O)[C@@]2(c3cc(C#Cc4ccc(OC)cc4)ccc31)[C@H](C(=O)N1CCN(c3ncccn3)CC1)[C@H]1C(=O)O[C@H](c3ccccc3)[C@H](c3ccccc3)N1[C@@H]2c1ccccc1OCCO`, the composite z-score in test [1] is 1.23; in test [3], 0.0641; in test [4], 0.551; in test [5], 0.858; in test [6], -0.131; in test [7], -0.0011. In addition, the composite z-score was 0.187 in [8]; 0.931 in test [9]; 1 in [10]; -0.108 in test [11]; -0.122 in test [13]; -0.114 in test [14]. Also, the composite z-score was 0.331 in test [15]; 1.3 in test [16]; 0.107 in test [17]; 0.717 in test [18]; -0.0849 in test [19]; 0.819 in test [20]. The compound further returned a z-score in [2] of -0.509. Also, the composite Z-score in [12] is 0.131 (inactive).
